HEK293 tox – kills HEK 293 cells; HEK 293 viability, ATP luminescence (CellTiter-Glo), 48-72 h; Potency, µM (top dose mostly 115 µM), inactives show top-dose activity change, negative = cytotoxicity, hits mostly inhibitors; 94,000 tested, 6.6% active; AID 1345083; also: potency is read from the fitted curve at half-maximal effect; % is scaled to controls: 0 for no effect and ±100 for the full control effect; nearly all actives have a fitted effect of over 60% in size
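HEK 293 cells seeded at 250 cells/well were exposed to compound for 48 or 72 hr at 37 degree Celsius. Viability taken as ATP content by CellTiter-Glo luminescence.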
3T3 cytotox – NIH 3T3 cell cytotoxicity. NIH 3T3 viability, CellTiter-Glo ATP luminescence, 48-72 h. Potency, µM (series often up to 96.7 µM), for the others: at the top dose activity change, negative = cytotoxicity, usual class: inhibitors. 94,000 tested, 4.3% active. AID 1345082; also: potency is read from the fitted curve at half-maximal effect; % is scaled to controls: 0 for no effect and ±100 for the full control effect; nearly all actives have a fitted effect of over 55% in size
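Viability of NIH 3T3 cells after 48 or 72 hr compound treatment at 37 °C was assessed by CellTiter-Glo, with luminescence imaged following a 10 min room-temperature step.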
FLuc inh – Photinus pyralis luciferase inhibition; P08659; purified P. pyralis luciferase, luminescence, biochemical; Potency, µM (highest dose often 115 µM), actives largely listed as inhibitors; 76,000 tested, 2.5% active; AID 1347043; also: potency is read from the fitted curve at half-maximal effect; % is scaled to controls: 0 for no effect and ±100 for the full control effect; nearly all actives have a fitted effect of over 65% in size
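FLuc 10nM, D-luciferin 10uM, ATP 10uM, Mg acetate 10mM, Tris acetate pH 7.5, Tween/BSA; cpd qHTS; enzyme added last; CCD luminescence.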
GPT2 inhibitor – GPT2 alanine aminotransferase inhibition | 100,000 tested, 0.25% active | Potency, µM (top dose mostly 57.7 µM), for inactives: at the highest dose activity change, negative = inhibition, actives largely listed as inhibitors | Q8TD30 | Recombinant GPT2, coupled pyruvate oxidase/HRP Amplex Red fluorescence; also: potency is read from the fitted curve at half-maximal effect; % is scaled to controls: 0 for no effect and ±100 for the full control effect; nearly all actives have a fitted effect of over 60% in size
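GPT2 10ng/uL, a-KG 250uM, L-Ala 2mM, HEPES pH7.5 + 0.0001% Tween; 30 min RT. Then Amplex mix (PO/HRP/ThPP), 30 min RT dark, fluorescence. AOA 50uM used as positive control.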
hNpr1 antagonist – antagonists of human natriuretic peptide receptor Npr1; 76,000 tested, 1.6% active; HEK293 hNpr1 GloSensor cGMP, ANP-stimulated luminescence; Potency, µM (series often up to 46.3 µM), for the others: at the highest dose activity change, negative = inhibition, usual class: inhibitors; calls by dose curve; also: potency is read from the fitted curve at half-maximal effect; % is scaled to controls: 0 for no effect and ±100 for the full control effect; nearly all actives have a fitted effect of over 60% in size
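Compound pre-incubated 30 min at room temperature on GloSensor-loaded HEK293 cells stably carrying hNpr1 and the pGS-40F cGMP biosensor. Stimulation uses hNppA at 0.1 nM final; luminescence is taken at baseline and 20 min post-agonist.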
GPT2 conf – confirmation of human GPT2 inhibitors; shares compounds with GPT2 inhibitor; GPT2 enzyme, coupled Amplex Red pyruvate fluorescence; Potency, µM, actives largely listed as inhibitors; 95 tested, 90% active; AID 1671187
Starred values were filed as active, the others as inactive; i = inactive; ? = inconclusive; . = no result given; ! = not confirmed by another sample; [ ] = dose if it differs, or a comment. Compounds with a hit are over-represented: about 10% of the library has one in this group of screens. Unless noted, calls follow the shape of the dose curve; as a rule, active = well fitted curve in the direction sought with a large enough effect; inconclusive = small, poorly fitted or top-dose-only effect, or another doubt; inactive = no such curve, though single readings can be large; an effect the other way counts as inactive or inconclusive.

SMILES | HEK293 tox | 3T3 cytotox | FLuc inh | GPT2 inhibitor | hNpr1 antagonist | GPT2 conf
O=C(O)[C@H]1O[C@H](Oc2cc3oc(-c4ccccc4)cc(=O)c3c(O)c2O)[C@H](O)[C@@H](O)[C@H]1O | . | . | . | 3.4µM* | . | 3.1*
Cc1cnc(Nc2ccc(F)cc2Cl)nc1-c1c[nH]c(C(=O)NC(CO)c2cccc(Cl)c2)c1 (stereo not given) | . | . | . | 7.1µM* | . | 3.4*
COc1cc(N2CCOCC2)ccc1Nc1ncc(Cl)c(Nc2ccccc2NS(C)(=O)=O)n1 | . | . | . | 5µM* | . | 1.5*
CNS(=O)(=O)c1ccccc1Nc1nc(Nc2ccc(N3CCN(C)CC3)cc2OC)ncc1Br | . | . | . | ? | . | 2.7*
COc1ccc(N2CCN(C3CCCN(Cc4cc(=O)[nH]c(=O)[nH]4)C3)CC2)cc1 (stereo not given) | 2% | -3% | i | ? | -3% | 6.9*
CC(C)C[C@H](CO)NC(=O)C[C@@H]1c2nc(NC(=O)c3c(F)cccc3F)sc2C[C@@H]2[C@](C)(CO)[C@H](O)CC[C@]21C | -3% | -4% | i | 2% | 0% | .
COc1ccc(CN2CCNc3cnc(Nc4ccccc4)cc3C2)cc1O | ? | ? | i | ? | 0%[70.6 µM] | 5*
CCCCn1c(=O)c(C(=O)NCc2ccccc2)nc2cccnc21 | ? | ? | . | i | . | .
O=[S+]1([O-])[C@@H](c2ccccc2)[C@H](COCc2ccccc2)CN1c1ccccc1 | -29% | ? | . | . | . | .
CN1CCN(C)c2cc(Nc3ccc(N4CCOCC4)cc3)ncc2C1 | . | . | . | . | . | 7*
CCOc1cc(C(=O)N2CCC(N3CCN(C)CC3)CC2)ccc1Nc1ncc2c(n1)N(C1CCCC1)c1ccccc1C(=O)N2C | . | . | . | 4% | . | .
COCCn1c(C)cnc1CC1CCCN(C(=O)C2(c3ccc(OC)cc3)CC2)C1 (stereo not given) | -3% | -6% | i | i | -5% | .
COc1cc(N2CCC(N(C)C)CC2)ccc1Nc1ncc(Cl)c(Nc2ccccc2P(C)(C)=O)n1 | . | . | . | 1.9µM* | . | 2.2*
CC(=O)Nc1ccc(-c2c(C3CC3)nn(-c3cccc(C)c3)c2OC(C)=O)cc1 | -9% | i | i | ? | 1% | 9.7*
CN(CCc1ccccn1)[C@@H]1[C@H](O)[C@H](CO)O[C@@H]1CNC(=O)c1ccc(C(F)(F)F)cc1 | -1% | -21% | i | -1% | -5% | .
COc1ccc(CCC(=O)N2CCOc3ccc(N4CCCC4)cc3C2)cc1 | ? | ? | . | 3.2µM* | . | 1.5*
Cn1cncc1C(=O)N1CCC2(CC1)CNC(C(=O)O)C2 (stereo not given) | i | 3% | i | -5% | 10% | .
COc1cc(N2CCN(C)CC2)ccc1Nc1nccc(-c2cn(C)c3cnccc23)n1 | . | . | . | 3.5µM* | . | 2.4*
CN(Cc1cccnc1)C(=O)CC(c1ccccc1)c1ccccc1F (stereo not given) | ? | -22% | i | -11% | -8% | .
CCN1CCN(c2nccc(Cl)n2)C(=O)C1 | -1%[172 µM] | -10%[138 µM] | i | -5%[88.5 µM] | 10%[70.6 µM] | .
COCCN1CCNc2cc(Nc3ccc(N4CCOCC4)cc3)ncc2C1 | -27%[172 µM] | ? | i | ? | 2%[70.6 µM] | 5.6*
CC(C)CNC(=O)c1cc(N2CCOCC2)cc2c1OCCN2C | . | . | . | . | . | 2*
O=C1[C@@H]2C[C@@H](CN2Cc2nccs2)Oc2ccccc2N1Cc1ccc(OC(F)(F)F)cc1 | ? | ? | i | -21% | -30% | .
CCOc1ccc(-c2nc(C3CC(=O)N(c4ccc(F)cc4)C3)no2)cc1 (stereo not given) | -20% | -25% | i | i | ? | .
COc1cc(N2CCC(N3CCN(C)CC3)CC2)ccc1Nc1ncc(Cl)c(Nc2ccccc2S(=O)(=O)C(C)C)n1 | . | . | . | 2.2µM* | . | 3.1*
SMILES | HEK293 tox | 3T3 cytotox | FLuc inh | GPT2 inhibitor | hNpr1 antagonist | GPT2 conf
Cn1ccc2cc(NCc3nnc(C(=O)N4CCC[C@@H]4CN4CCCC4)n3-c3ccccc3)ccc21 | -25% | ? | ? | ? | 3% | ?
Clc1ccc2c(c1)Nc1ccccc1S2 | . | . | . | ? | . | 3.4*
CN(C)c1cnn(CC(=O)N2CCCC(c3ccc(Cl)cc3)C2)c(=O)c1 (stereo not given) | -32% | -26% | i | 4% | -3% | .
Cc1cccc(S(=O)(=O)N2CCc3c(C(=O)NCCCN4CCCCC4)cccc32)c1 | ? | ? | i | -14% | 1% | .
O=[S+]([O-])(Nc1cccnc1)c1ccc2c(c1)OCCN(Cc1ccccc1)C2 | ? | ? | i | 2%[88.5 µM] | ? | .
COC(=O)CNC(=O)C1CCCN(Cc2cccc(-c3cccc(C)c3)c2)C1 (stereo not given) | -21% | ? | . | -5% | . | .
COC[C@@H]1CN(Cc2cn(C)nc2C)C[C@H]1c1ccncc1 | -4% | -17% | i | i | -8% | .
O=C(NCC1CCCN(Cc2ncccn2)C1)c1ccc(-c2ccccc2)cc1 (stereo not given) | ? | -9% | i | ? | -1% | .
Cc1cc2c(s1)Nc1ccccc1N=C2N1CCN(C)CC1 | . | . | . | ? | . | 8.6*
C[C@@H]1CN(C(=O)c2cc(N3CCOCC3)cc3c2OCCN3C)C[C@H](C)O1 | . | . | . | . | . | 4.4*
CCN(CC)c1ccc(NC(=O)CCn2ccn3nc4c(c3c2=O)CCCC4)c(C)c1 | ? | 40µM* | i | ? | -3% | 1.7*
CN1CCOc2c(C(=O)N3CC[S+](=O)([O-])CC3)cc(N3CCOCC3)cc21 | . | . | . | . | . | 2*
CN1C(=O)CCCCC1C(=O)NCc1ccncc1 (stereo not given) | 10% | 0% | i | 2% | 4% | .
O=C(O)C1CN(C(=O)c2csc(-c3cccs3)n2)CCO1 (stereo not given) | i | 5% | i | -3% | 3% | .
